# Only some compounds are listed: those with a hit (about 2% of all), similar ones and a draw of the others.
# ARNT-TACC3 inh = ARNT/TACC3 interaction disruption; 390,000 compounds, 0.66% hits; AID 623870; AlphaScreen His-ARNT PAS-B/GST-TACC3 binding, luminescence; TACC3 fragment carries E629A point mutation; inhibition, % at 9.99 µM;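 active = mean inhibition of replicates at least 50% and at least half of replicates each reaching 50%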
# Neddylation inh = blocks human cullin neddylation. P61081+Q13564. TR-FRET cullin neddylation, biochemical. inhibition, % at 25 µM. 360,000 compounds, 0.58% hits. AID 651699; in the data active = inhibition above about 36%
# Target sequence (P61081 whole entry, looked up): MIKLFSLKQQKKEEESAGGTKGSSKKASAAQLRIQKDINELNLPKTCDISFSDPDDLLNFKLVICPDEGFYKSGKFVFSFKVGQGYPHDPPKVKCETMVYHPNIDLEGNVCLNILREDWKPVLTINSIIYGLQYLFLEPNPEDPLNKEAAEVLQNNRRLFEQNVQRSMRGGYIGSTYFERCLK
# Target sequence (Q13564 whole entry, looked up): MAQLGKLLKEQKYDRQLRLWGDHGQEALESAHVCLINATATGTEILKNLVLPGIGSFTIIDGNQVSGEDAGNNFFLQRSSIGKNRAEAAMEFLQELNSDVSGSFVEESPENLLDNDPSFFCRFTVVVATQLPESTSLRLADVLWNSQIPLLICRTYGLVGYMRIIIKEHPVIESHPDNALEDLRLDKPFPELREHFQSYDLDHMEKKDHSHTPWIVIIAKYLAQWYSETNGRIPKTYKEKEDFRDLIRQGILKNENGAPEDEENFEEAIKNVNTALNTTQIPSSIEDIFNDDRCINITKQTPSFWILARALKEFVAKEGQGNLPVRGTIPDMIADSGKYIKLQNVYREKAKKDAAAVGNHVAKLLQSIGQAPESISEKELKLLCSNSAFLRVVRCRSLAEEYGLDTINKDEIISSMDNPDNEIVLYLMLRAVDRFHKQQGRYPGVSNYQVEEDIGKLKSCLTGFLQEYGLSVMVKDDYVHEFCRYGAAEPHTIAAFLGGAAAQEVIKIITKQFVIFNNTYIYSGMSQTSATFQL
# NadD block = blocks S. aureus nicotinate mononucleotide adenylyltransferase | inhibition, % at 20 µM | 360,000 compounds, 0.78% hits | purified NadD enzyme, colorimetric absorbance read-out | AID 602399; in the data active = inhibition above about 26%
# DAGLB inhibitor = blocks human DAGLB lipase activity. Q8NCG7. HEK293T DAGLB membrane lysate, EnzChek fluorogenic substrate. inhibition, % at 5.17 µM. 340,000 compounds, 0.059% hits; in the data active = inhibition above about 34%
# sPLA2-III inh = Blocks human group III sPLA2 activity; QFRET BODIPY PC-A2 liposome hydrolysis, fluorescence; inhibition, % at 12.2 µM; 370,000 compounds, 0.56% hits;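 active = inhibition above mean plus 3 SD of compounds lying within the high and low control bounds, cut at about 19% in these data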
# sPLA2 confirm = human GIII-sPLA2 inhibition, confirmation; shares compounds with sPLA2-III inh; recombinant hGIII-sPLA2, BODIPY PC-A2 QFRET fluorescence; inhibition, % at 12.2 µM; 2,000 compounds, 34% hits;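 active = mean inhibition across triplicates above the hit cutoff set in the earlier primary screen, cut at about 19% in these data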
# 535nm interf = 535nm fluorescence interference, HGIII-sPLA2 counter-screen. AID 743282. 2,000 compounds, 8.5% hits. shares compounds with sPLA2-III inh. inhibition, % at 12.2 µM. BODIPY FL product fluorescence interference, QFRET;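 active = average inhibition above the solvent-only control mean plus 3 SD, cut at about 6% in these data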
# 535nm interf DR = counter-screen for HGIII-sPLA2 inhibitors: 535nm fluorescence interference, dose response; BODIPY FL product fluorescence interference, cell-free; shares compounds with sPLA2-III inh; IC50, µM; 240 tested, under 10 active;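 active = IC50 at or below 10 µM; inactive = IC50 above 10 µM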
# Numbers stand for hits; - = inactive; . = no result given.
SMILES,ARNT-TACC3 inh,Neddylation inh,NadD block,DAGLB inhibitor,sPLA2-III inh,sPLA2 confirm,535nm interf,others
S=c1nn[nH]c2ccccc12,-,-,-,-,23.1,-,-,
CC(NC(=O)COC(=O)Cc1ccccc1[N+](=O)[O-])c1ccccc1 (configuration not stated),-,-,-,-,-,.,.,
COc1cc2nc(Nc3ccc(F)cc3)nc(N)c2cc1OC,-,-,-,-,-,.,.,
C[C@H]1CCCCO[C@@H](CN(C)Cc2ccc(C(F)(F)F)cc2)[C@@H](C)CN([C@@H](C)CO)C(=O)c2cc(NS(C)(=O)=O)ccc2O1,-,.,.,.,.,.,.,
Cn1c(=O)c(C(N)=S)cn(-c2ccccc2)c1=O,-,-,-,-,-,.,.,
CNC(=S)NNC(=O)COc1ccc(C)c(C)c1,-,-,-,-,28.3,25.6,-,
C[C@H]1CN([C@@H](C)CO)S(=O)(=O)c2ccc(-c3cncnc3)cc2O[C@@H]1CN(C)C(=O)C1CCCCC1,-,.,.,.,.,.,.,
C/C(=N\NC(=O)CO/N=C(\C)c1cccs1)c1ccc(N)cc1,-,-,-,-,-,.,.,
COc1ccc(S(=O)(=O)Nc2ccc3c(c2)C(=O)N([C@@H](C)CO)C[C@@H](C)[C@@H](CN(C)Cc2ccc4c(c2)OCO4)OCCCC[C@H](C)O3)cc1,-,.,.,.,.,.,.,
O=C(NC(=S)N(Cc1ccccc1)c1ccccn1)C1CCCCC1,-,-,-,-,24,-,-,
Cc1nc(N)sc1-c1csc(NCc2ccccc2)n1,-,-,-,-,-,.,.,
CCc1cccc(CC)c1NC(=S)NCC(c1cccnc1)N1CCOCC1 (configuration not stated),-,-,-,-,23.9,-,-,
c1ccc(-c2nccnc2-c2ccccc2)cc1,-,-,-,-,21.7,-,-,
O=C(NC(=S)N(CC1CCC1)CC1CCCO1)c1cccc([N+](=O)[O-])c1 (configuration not stated),-,-,-,-,20,20,-,
COc1ccc(Br)cc1CN(C)C(C)C(=O)Nc1cc([N+](=O)[O-])ccc1OC (configuration not stated),-,-,-,-,20,-,-,
O=C(CCN1C(=O)/C(=C\c2ccccc2)SC1=S)NNC(=O)c1ccccc1O,-,-,-,-,25,-,-,
C/C(=N\NC(=O)c1nnn(-c2nonc2N)c1CN(C)c1ccccc1)c1ccccc1O,-,.,36,-,24,33,-,535nm interf DR=-
N#CCC[C@H]1CC[C@]2(CCCN(S(=O)(=O)c3ccccc3)C2)O1,.,.,.,.,20,-,-,
O=C(CSc1nc2[nH]ncc2c(=O)[nH]1)NCc1ccc(F)cc1,-,-,-,-,95.9,-,-,
Nc1ccc(Oc2cc(N)cc(Oc3ccccc3)c2)cc1,-,-,-,-,23,-,-,
O=C(Nc1ncn[nH]1)C(F)(F)C(F)F,-,-,-,-,-,.,.,
O=C(Nc1nnc(C2=COCCO2)o1)c1cccc(Br)c1,.,-,-,-,-,.,.,
C[C@H](NC(=O)C[C@@H]1C=C[C@@H](NC(=O)C2CCOCC2)[C@@H](CO)O1)c1ccccc1,-,.,.,.,.,.,.,
COc1ccc(/C(C)=N/NC(=O)c2nnn(-c3nonc3N)c2CN(C)c2ccccc2)cc1,.,-,-,-,-,.,.,
CCCCOc1ccc(Br)cc1CSC(=N)N,-,-,-,-,43.7,25.4,-,
SMILES,ARNT-TACC3 inh,Neddylation inh,NadD block,DAGLB inhibitor,sPLA2-III inh,sPLA2 confirm,535nm interf,others
O=C(c1ccc2c(c1)OCO2)N1CCCCN2[C@H](CO)[C@@H](c3ccc(-c4ccccc4)cc3)[C@@H]2C1,-,.,.,.,.,.,.,
COc1ccc(NC(=O)Nc2ccc3c(c2)C(=O)N([C@H](C)CO)C[C@H](C)[C@@H](CN(C)C(=O)Nc2ccc(C(F)(F)F)cc2)OCCCC[C@H](C)O3)cc1,-,.,.,.,.,.,.,
CCCCCCCCCc1conc1C(=O)/C=C/c1ccco1,.,-,.,.,23.8,-,-,
CCCCCCOC(=O)CCn1[nH]c(=O)c2ccccc2c1=O,-,-,-,-,-,.,.,
O=C(COC(=O)c1ccc(O)cc1O)Nc1ccc2ccccc2c1,-,-,-,-,-,.,.,
O=C(N/N=C/c1cc(Br)cc(Br)c1O)c1cccc(N2CCCC2=O)c1,-,-,33.3,-,28.3,23.8,-,
C[C@@H]1CN([C@@H](C)CO)C(=O)c2cccc(NC(=O)c3cnccn3)c2O[C@H]1CN(C)C(=O)Nc1ccc(F)cc1,-,.,.,.,.,.,.,
CO[C@@H]1CN(C)C(=O)c2cc(NC(=O)C3CCC3)ccc2OC[C@H](C)N(Cc2cccnc2)C[C@@H]1C,-,.,.,.,.,.,.,
CC(=O)Nc1ccc(NC(=O)C(Cc2ccccc2)NC(=O)C2CCC(C)CC2)cc1 (configuration not stated),-,-,-,-,25,-,-,
COc1ccccc1Nc1n[nH]c(=S)s1,-,-,-,-,-,.,.,
Cc1cccc(NC2=C(NC(=O)c3ccccc3)C(=O)c3ccccc3C2=O)c1,39,-,-,-,24,23,-,
CO[C@H]1CN(C)C(=O)c2ccc(NC(=O)C3CCCC3)cc2OC[C@H](C)N(CCC(F)(F)F)C[C@H]1C,-,.,.,.,.,.,.,
O=C(NNc1ccccc1[N+](=O)[O-])Nc1ccc(Cl)c(Cl)c1,-,-,-,-,27,28,9.8,
Cc1c(NC(=S)N/N=C/c2ccc(Br)cc2)c(=O)n(-c2ccccc2)n1C,-,-,-,-,20,20,-,
Cc1noc(C)c1NC(=O)Nc1ccc2c(c1)C(=O)N([C@@H](C)CO)C[C@H](C)[C@H](CN(C)C)OCCCC[C@@H](C)O2,-,.,.,.,.,.,.,
Cc1ccc(C)c(NC(=S)NNC(=O)c2csc(C)c2C)c1,-,-,-,-,20.8,37.7,-,535nm interf DR=-
CCCC(=O)Nc1ccc2c(c1)OC[C@H](C)N(C(=O)CC)C[C@@H](C)[C@H](OC)CN(C)C2=O,-,.,.,.,.,.,.,
c1ccc(-n2nnnc2SCc2ccccn2)cc1,-,-,-,-,-,.,.,
COC(=O)[C@]12C[C@H](CC(=O)N3CCN(C(=O)C4CC4)CC3)C(=O)N(Cc3ccco3)C1=C[C@H](C(C)C)O[C@@H]2C1CC1,.,.,.,.,20,-,-,
COc1cc(CNCCN(C)C)c(Br)cc1OCC(=O)NCc1ccccc1,.,-,-,-,22.0,-,-,
CCNC(=O)Nc1ccc2c(c1)C(=O)N(C)[C@@H]1CC[C@@H](CC(=O)NCc3ccccc3F)O[C@H]1CO2,-,.,.,.,.,.,.,
CCC(C)[C@H](NC(=O)[C@H](Cc1ccccc1)NC(=O)OC(C)(C)C)C(=O)NCc1ccccc1Br (some centres not stated),.,.,.,.,20.1,-,-,
C[C@@H]1CN([C@H](C)CO)C(=O)c2cc(NC(=O)CCCN(C)C)ccc2O[C@@H]1CN(C)Cc1ccc(C(F)(F)F)cc1,-,.,.,.,.,.,.,

# Screens: PubChem, several laboratories
